This passage reports growth results from PubChem BioAssay (NCI).

Structures are written as SMILES. Compounds without any hit were thinned out: in the full panel of roughly 83,000, 20% have a hit.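 In brief: 96-well plates, 48 h treatment, single concentration, percent growth endpoint.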 Values without a mark were called inactive. Activity calls are given as the source filed them. Rule for the calls: active = growth percent below 10; inactive = the rest.

Among the test systems are RPMI-8226 leukemia; OVCAR-8 ovarian; OVCAR-5 ovarian; OVCAR-4 ovarian; SK-OV-3 ovarian; IGROV1 ovarian; OVCAR-3 ovarian; NCI/ADR-RES ovarian; HS 578T breast.
Test in all cases: NCI-60 one-dose screen, 48 h (100 = growth as untreated, 0 = no growth, -100 = all killed)
What all share (conditions): 10 µM unless noted

As for `CC(=O)N1N=C(c2ccc(Nc3nc(NCCO)nc(NCCO)n3)cc2)CC1c1ccc(Cl)cc1` (configuration not stated), the growth in the assay on RPMI-8226 leukemia is 112%; in the assay on OVCAR-8 ovarian, 104%; with OVCAR-5 ovarian it was 103%; with OVCAR-4 ovarian it was 104%; in the assay on SK-OV-3 ovarian it was 101%; with IGROV1 ovarian, 99.4%. Moreover, the growth is 96.4% in the assay with OVCAR-3 ovarian and 99.8% in the assay on NCI/ADR-RES ovarian.
Consider `CN1CCC[C@@H]1CCO[C@](C)(c1ccccc1)c1ccc(Cl)cc1`, for which the growth in the assay on RPMI-8226 leukemia is 70.4%; in the assay with OVCAR-8 ovarian, 88.1%; in the assay on OVCAR-5 ovarian, 73.6%; with OVCAR-4 ovarian, 75.6%; with SK-OV-3 ovarian it was 73.9%; in the assay on IGROV1 ovarian, 63.6%. Moreover, the results for the growth in the assay with OVCAR-3 ovarian, with HS 578T breast and in the assay on NCI/ADR-RES ovarian were 100%, 80.9% and 76.5%, respectively.
With `CCOC(=O)N1CCC(N=C2CSc3nnc(-c4cc(C(F)(F)F)cc(C(F)(F)F)c4)n3N2)CC1`, the growth is 29% in the assay on RPMI-8226 leukemia; 22.2% in the assay with OVCAR-8 ovarian; 25.6% with OVCAR-5 ovarian; 25.1% with OVCAR-4 ovarian; 41.4% in the assay with SK-OV-3 ovarian; 44.1% in the assay with IGROV1 ovarian. Moreover, the growth in the assay on OVCAR-3 ovarian was 28.5%; in the assay with HS 578T breast, 21.5%; in the assay on NCI/ADR-RES ovarian it was 14.1%.
`Cc1ccc(S(=O)(=O)N2CCN(C(=O)CSc3nc4ccc(C)cc4[nH]3)CC2)cc1`: the growth in the assay with RPMI-8226 leukemia was 108%; in the assay on OVCAR-8 ovarian, 74.5%; with OVCAR-5 ovarian, 117%; in the assay on OVCAR-4 ovarian it was 107%; in the assay with SK-OV-3 ovarian, 114%; with OVCAR-3 ovarian it was 111%. The growth in the assay with HS 578T breast is 126%; with NCI/ADR-RES ovarian it was 107%.
`Clc1ccc(C2c3ccccc3-c3nccn32)c(Cl)c1` (configuration not stated): the growth in the assay with RPMI-8226 leukemia was 26.5%; in the assay on OVCAR-8 ovarian, 84.1%; with OVCAR-5 ovarian it was 114%; in the assay with OVCAR-4 ovarian it was 47.3%; in the assay on SK-OV-3 ovarian, 84.7%; with IGROV1 ovarian, 77.1%. Also, the growth in the assay on OVCAR-3 ovarian was 55%; in the assay on HS 578T breast, 73.7%; in the assay on NCI/ADR-RES ovarian, 61.5%.
Regarding `O=C1Nc2ccc(Cl)cc2[C@@](C#CC2CC2)(C(F)(F)F)O1`, the growth is 92.2% with RPMI-8226 leukemia; 91.3% with OVCAR-8 ovarian; 91.1% in the assay on OVCAR-5 ovarian; 89.1% with OVCAR-4 ovarian; 110% in the assay on SK-OV-3 ovarian; -10.5% (active) with IGROV1 ovarian. The values for the growth in the assay with OVCAR-3 ovarian and in the assay on NCI/ADR-RES ovarian were 101% and 99.1%, respectively.
For `CC(C)Cn1cnc2c(NCn3nc(-c4cc(Cl)cc(Cl)c4Cl)n(/N=C/c4ccc(Cl)cc4)c3=S)nc3ccccc3c21`, the growth with RPMI-8226 leukemia was 44.3%; in the assay with OVCAR-8 ovarian, 72.4%; in the assay with OVCAR-5 ovarian it was 92.1%; in the assay on OVCAR-4 ovarian it was 71.1%; in the assay on SK-OV-3 ovarian, 110%; in the assay with IGROV1 ovarian it was 4.11% (active). Also, the growth in the assay on OVCAR-3 ovarian is 98%; with HS 578T breast it was 94%; in the assay with NCI/ADR-RES ovarian it was 56.3%.
Regarding `O=C1/C(=C/c2ccc(F)cc2)Cc2ccccc21`, the growth was 98% in the assay on RPMI-8226 leukemia; 101% in the assay on OVCAR-8 ovarian; 92.6% in the assay with OVCAR-5 ovarian; 87.7% in the assay with OVCAR-4 ovarian; 110% in the assay on SK-OV-3 ovarian; 105% with IGROV1 ovarian. In addition, the growth in the assay on OVCAR-3 ovarian is 110%; in the assay on NCI/ADR-RES ovarian it was 107%.
Regarding `CCOc1cc(/C=C/C(=O)C(C(=O)/C=C/c2ccc(OC(=O)CNc3nnc(C)s3)c(OCC)c2)C(=O)CNc2nnc(C)s2)ccc1OC(=O)CNc1nnc(C)s1`, the growth is -68.3% (active) in the assay on RPMI-8226 leukemia; 2.17% (active) in the assay with OVCAR-8 ovarian; -11.7% (active) in the assay with OVCAR-5 ovarian; 23.1% in the assay with OVCAR-4 ovarian; 43.6% in the assay on SK-OV-3 ovarian; -53.7% (active) in the assay with IGROV1 ovarian. Further, the results for the growth in the assay on OVCAR-3 ovarian, in the assay with HS 578T breast and in the assay on NCI/ADR-RES ovarian were 11.3%, 10.1% and 7.78% (active), respectively.
On to `CC[N+](CCCCCCCCCC[N+](CC)(c1ccccn1)c1ccccn1)(c1ccccn1)c1ccccn1`, for which the growth in the assay with RPMI-8226 leukemia is 1.5% (active); in the assay with OVCAR-8 ovarian, 7.02% (active); in the assay on OVCAR-5 ovarian it was 24.1%; with OVCAR-4 ovarian it was 20.5%; with SK-OV-3 ovarian, 8.24% (active); in the assay on IGROV1 ovarian, -35.2% (active). Besides, the growth is 3.49% (active) in the assay on OVCAR-3 ovarian and 63.6% in the assay with NCI/ADR-RES ovarian.
As for `Cc1cc(Br)c(C)cc1Br`, the growth in the assay on RPMI-8226 leukemia is 103%; in the assay on OVCAR-8 ovarian it was 101%; in the assay with OVCAR-5 ovarian, 103%; in the assay with OVCAR-4 ovarian it was 103%; in the assay with SK-OV-3 ovarian, 92.7%; with IGROV1 ovarian it was 137%. For the same compound, the results for the growth in the assay with OVCAR-3 ovarian, in the assay with HS 578T breast and with NCI/ADR-RES ovarian were 103%, 105% and 112%, respectively.
Consider `O=Nc1c2cccnc2n2nnc3ccc(Cl)cc3c12`, for which the growth is -63.1% (active) with RPMI-8226 leukemia; -26.8% (active) in the assay on OVCAR-8 ovarian; 94.9% with OVCAR-5 ovarian; -27.7% (active) in the assay on OVCAR-4 ovarian; 92.2% in the assay with SK-OV-3 ovarian; -29.5% (active) in the assay on OVCAR-3 ovarian. Also, the growth with HS 578T breast was 70%; with NCI/ADR-RES ovarian, 54.8%.
